PubChem BioAssay (EPA / NIEHS)
Calls of active or inactive are those of the source. How the source made its calls: active means hit-call score of the fitted dose curve at least 0.9, where 1 is the maximum; inactive means score below 0.9.

Columns and labels:
Settings in all cases: mRNA level, 48 h; actives raise or lower the signal
CYP2E1 (gene 1571) = experiment: LTEA_HepaRG_CYP2E1: Life Technologies and Expression Analysis (LTEA) Assay for CYP2E1 using HepaRG (AID 2283485)
Procedure, shortened: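 CYP2E1 transcript measured by Fluidigm qRT-PCR against three housekeeping genes in human HepaRG cells treated 48 h (top 100 uM, half-log steps, 0.5% DMSO vehicle). Gain or loss fitted relative to DMSO baseline.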

CYP4A11 (gene 1579) = experiment: LTEA_HepaRG_CYP4A11: Life Technologies and Expression Analysis (LTEA) Assay for CYP4A11 using HepaRG (AID 2283486)
Procedure, shortened: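 HepaRG, 48 h chem exposure, 8 conc (100 uM top, half-log), 0.5% DMSO vehicle; qRT-PCR readout, housekeeping-gene normalized; bidirectional curve fit vs DMSO baseline.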

[1] = read-out: Cytochrome P450 3A4 (Homo sapiens) (UniProt P08684); experiment: LTEA_HepaRG_CYP3A4: Life Technologies and Expression Analysis (LTEA) Assay for CYP3A4 using HepaRG (AID 2283487)
Procedure, shortened: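 Differentiated HepaRG cells, plated 48 h, then dosed 48 h in serum-free induction medium with 0.5% DMSO, 8 half-log concentrations up to 100 uM, duplicate. CYP3A4 mRNA by qRT-PCR, normalized to ACTB/GAPDH/POLR2A; bidirectional fit versus DMSO.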

[2] = read-out: Pro-epidermal growth factor (Homo sapiens) (UniProt P01133); experiment: LTEA_HepaRG_EGF: Life Technologies and Expression Analysis (LTEA) Assay for Epidermal growth factor (EGF) using HepaRG (AID 2283489)
Procedure, shortened: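 HepaRG, 48 h dosing, 100 uM top, half-log x8, 0.5% DMSO. Readout: TaqMan qRT-PCR (Fluidigm array), housekeeping-normalized. Gain or loss of signal fit vs DMSO.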

[3] = read-out: Early growth response protein 1 (EGR1) transcription factor, EGR1 (gene 1958); experiment: LTEA_HepaRG_EGR1: Life Technologies and Expression Analysis (LTEA) Assay for Early growth response protein 1 (EGR1) transcription factor using HepaRG (AID 2283490)
Procedure, shortened: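 EGR1 expression change in human HepaRG after 48 h chemical exposure, assessed by housekeeping-normalized qRT-PCR; concentration-response up to 100 uM, fitted in both directions against DMSO controls.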

[4] = read-out: Cytochrome P450 3A7 (Homo sapiens) (UniProt P24462); experiment: LTEA_HepaRG_CYP3A7: Life Technologies and Expression Analysis (LTEA) Assay for CYP3A7 using HepaRG (AID 2283492)
Procedure, shortened: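 Human HepaRG liver cells, 48 h post-plating, switched to serum-free induction medium and exposed in duplicate for 48 h. Dosing: 100 uM top, half-log dilutions, 8 points, 0.5% DMSO vehicle. Read-out: CYP3A7 mRNA, gain or loss fitted against DMSO baseline.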

CYP3A5 (gene 1577) = experiment: LTEA_HepaRG_CYP3A5: Life Technologies and Expression Analysis (LTEA) Assay for CYP3A5 using HepaRG (AID 2283493)
Procedure, shortened: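 mRNA levels were quantified by qRT-PCR on Fluidigm arrays and normalized to three housekeeping genes. Differentiated HepaRG cells received 48 h exposure (top 100 uM, half-log steps, 0.5% DMSO vehicle, duplicate); bidirectional fitting versus DMSO.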

[5] = read-out: Cytochrome P450 7A1 (Homo sapiens) (UniProt P22680); experiment: LTEA_HepaRG_CYP7A1: Life Technologies and Expression Analysis (LTEA) Assay for Cytochrome P450 7A1 (CYP7A1) using HepaRG (AID 2283496)
Procedure, shortened: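 HepaRG, 48 h exposure, 8-pt half-log series from 100 uM, 0.5% DMSO vehicle, duplicates. Readout: TaqMan qRT-PCR mRNA vs three housekeeping genes; bidirectional curve fit against DMSO baseline.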

[6] = read-out: Glutathione S-Transferase (GSTA2), GSTA2 (gene 2939); experiment: LTEA_HepaRG_GSTA2: Life Technologies and Expression Analysis (LTEA) Assay for Glutathione S-Transferase (GSTA2) using HepaRG (AID 2283497)
Procedure, shortened: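 Oxidative-stress marker GSTA2 is quantified by TaqMan qRT-PCR in HepaRG cultures treated 48 h across an eight-point range to 100 uM. Expression is normalized to endogenous controls and compared with 0.5% DMSO vehicle.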

[7] = read-out: Glutamate-cysteine ligase catalytic (GCLC), GCLC (gene 2729); experiment: LTEA_HepaRG_GCLC: Life Technologies and Expression Analysis (LTEA) Assay for Glutamate-cysteine ligase catalytic (GCLC) using HepaRG (AID 2283498)
Procedure, shortened: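 Oxidative-stress marker GCLC is measured as mRNA change in human HepaRG liver cells after 48 h chemical treatment in 0.5% DMSO, eight concentrations from 100 uM. Activity is fitted bidirectionally against vehicle.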

[8] = read-out: growth arrest and DNA damage 45 (GADD45G), GADD45G (gene 10912); experiment: LTEA_HepaRG_GADD45G: Life Technologies and Expression Analysis (LTEA) Assay for growth arrest and DNA damage 45 (GADD45G) using HepaRG (AID 2283499)
Procedure, shortened: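 Gain or loss of GADD45G mRNA, quantified by TaqMan qRT-PCR against three housekeeping genes, is fitted in both directions relative to 0.5% DMSO. Human HepaRG cultures receive test chemical for 48 h at up to 100 uM.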

[9] = read-out: Glutamate-cysteine ligase regulatory (GCLM), GCLM (gene 2730); experiment: LTEA_HepaRG_GCLM: Life Technologies and Expression Analysis (LTEA) Assay for Glutamate-cysteine ligase regulatory (GCLM) using HepaRG (AID 2283500)
Procedure, shortened: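 GCLM expression quantified by qRT-PCR, normalized to three housekeeping genes, after 48 h chemical treatment of HepaRG cells in duplicate at 8 concentrations (top 100 uM, half-log steps, 0.5% DMSO). Changes fitted both directions against vehicle.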

[10] = read-out: Glutathione S-transferase M3 (GSTM3), GSTM3 (gene 2947); experiment: LTEA_HepaRG_GSTM3: Life Technologies and Expression Analysis (LTEA) Assay for Glutathione S-transferase M3 (GSTM3) using HepaRG (AID 2283501)
Procedure, shortened: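 HepaRG, plated 48 h, then serum-free induction medium; test chemical 48 h, duplicate; 100 uM top, half-log x8, 0.5% DMSO. Read-out: GSTM3 mRNA (TaqMan qRT-PCR, Fluidigm array). Bidirectional fit vs DMSO.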

[11] = read-out: Heat shock 70 kDa protein 1 (HSPA1A), gene 3303; experiment: LTEA_HepaRG_HSPA1A: Life Technologies and Expression Analysis (LTEA) Assay for Heat shock 70 kDa protein 1 (HSPA1A) using HepaRG (AID 2283502)
Procedure, shortened: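 HSPA1A expression measured by qRT-PCR with ACTB/GAPDH/POLR2A normalization; curves fitted in both directions relative to DMSO vehicle. Exposure: 48 h in HepaRG cells, duplicate 8-point half-log series from 100 uM, 0.5% DMSO, serum-free induction medium.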

[12] = read-out: 3-Hydroxy-3-Methylglutaryl-CoA Synthase 2 (HMGCS2), HMGCS2 (gene 3158); experiment: LTEA_HepaRG_HMGCS2: Life Technologies and Expression Analysis (LTEA) Assay for 3-Hydroxy-3-Methylglutaryl-CoA Synthase 2 (HMGCS2) using HepaRG (AID 2283504)
Procedure, shortened: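 HepaRG, plated 48 h then switched to serum-free induction media; cmpd 8-pt, max 100 uM, 1/2-log, 0.5% DMSO, n=2, 48 h. HMGCS2 mRNA by Fluidigm TaqMan qRT-PCR, ACTB/GAPDH/POLR2A norm; bidirectional fit vs DMSO.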

HGF (gene 3082) = experiment: LTEA_HepaRG_HGF: Life Technologies and Expression Analysis (LTEA) Assay for Hepatocyte Growth Facto (HGF) using HepaRG (AID 2283505)
Procedure, shortened: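 Read-out is HGF transcript level by qRT-PCR, normalized to three housekeeping genes, fitted bidirectionally against 0.5% DMSO vehicle. Human HepaRG cells received test chemicals for 48 h at up to 100 uM.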

[13] = read-out: Insulin Like Growth Factor 1 (IGF1), IGF1 (gene 3479); experiment: LTEA_HepaRG_IGF1: Life Technologies and Expression Analysis (LTEA) Assay for Insulin Like Growth Factor 1 (IGF1) using HepaRG (AID 2283506)
Procedure, shortened: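 Expression measured by TaqMan qRT-PCR on a Fluidigm array, with three housekeeping genes for normalisation, after 48 h treatment of HepaRG cells. Top concentration 100 uM with half-log steps, 0.5% DMSO vehicle, bidirectional fit.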

[14] = read-out: Intercellular Adhesion Molecule 1 (ICAM1), ICAM1 (gene 3383); experiment: LTEA_HepaRG_ICAM1: Life Technologies and Expression Analysis (LTEA) Assay for Intercellular Adhesion Molecule 1 (ICAM1) using HepaRG (AID 2283507)
Procedure, shortened: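 Readout is qRT-PCR mRNA level, normalized to three housekeeping genes and fitted bidirectionally against 0.5% DMSO vehicle. Human HepaRG cultures received compound for 48 h, top concentration 100 uM with half-log dilutions.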

[15] = read-out: Insulin-like growth factor-binding protein 1 (IGFBP1), IGFBP1 (gene 3484); experiment: LTEA_HepaRG_IGFBP1: Life Technologies and Expression Analysis (LTEA) Assay for Insulin-like growth factor-binding protein 1 (IGFBP1) using HepaRG (AID 2283508)
Procedure, shortened: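 Thawed HepaRG cells are plated for 48 h, switched to serum-free induction medium, then dosed in duplicate for another 48 h (100 uM top, half-log steps). Lysates in RLT go to qRT-PCR, and gain or loss of signal is fitted relative to vehicle.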

[16] = read-out: Hypoxia-inducible factor 1-alpha (Homo sapiens) (UniProt Q16665); experiment: LTEA_HepaRG_HIF1A: Life Technologies and Expression Analysis (LTEA) Assay for Hypoxia-inducible factor 1 (HIF1A) Trancription factor using HepaRG (AID 2283503)
Procedure, shortened: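 HIF1A transcript level read by qRT-PCR (ACTB, GAPDH, POLR2A normalization) after 48 h chemical exposure of HepaRG cultures. Eight half-log concentrations, top 100 uM, 0.5% DMSO vehicle, duplicates; bidirectional curve fit against DMSO baseline.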

Measured: AC50

Sequence of Cytochrome P450 3A4 (Homo sapiens) (P08684 whole entry, looked up): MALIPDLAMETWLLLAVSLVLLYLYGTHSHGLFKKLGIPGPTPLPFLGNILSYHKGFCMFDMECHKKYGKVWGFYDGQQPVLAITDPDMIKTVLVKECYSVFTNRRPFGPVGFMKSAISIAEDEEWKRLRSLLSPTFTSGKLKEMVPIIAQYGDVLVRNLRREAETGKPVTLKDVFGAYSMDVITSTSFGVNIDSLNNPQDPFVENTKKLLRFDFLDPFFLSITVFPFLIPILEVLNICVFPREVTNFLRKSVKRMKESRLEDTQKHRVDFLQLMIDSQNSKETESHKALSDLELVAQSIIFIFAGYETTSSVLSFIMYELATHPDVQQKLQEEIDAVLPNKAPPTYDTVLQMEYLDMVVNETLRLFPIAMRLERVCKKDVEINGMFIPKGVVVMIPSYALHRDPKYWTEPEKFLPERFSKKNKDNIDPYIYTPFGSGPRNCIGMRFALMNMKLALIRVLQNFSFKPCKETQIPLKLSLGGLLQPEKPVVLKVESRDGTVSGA
Sequence of Hypoxia-inducible factor 1-alpha (Homo sapiens) (Q16665 whole entry, looked up): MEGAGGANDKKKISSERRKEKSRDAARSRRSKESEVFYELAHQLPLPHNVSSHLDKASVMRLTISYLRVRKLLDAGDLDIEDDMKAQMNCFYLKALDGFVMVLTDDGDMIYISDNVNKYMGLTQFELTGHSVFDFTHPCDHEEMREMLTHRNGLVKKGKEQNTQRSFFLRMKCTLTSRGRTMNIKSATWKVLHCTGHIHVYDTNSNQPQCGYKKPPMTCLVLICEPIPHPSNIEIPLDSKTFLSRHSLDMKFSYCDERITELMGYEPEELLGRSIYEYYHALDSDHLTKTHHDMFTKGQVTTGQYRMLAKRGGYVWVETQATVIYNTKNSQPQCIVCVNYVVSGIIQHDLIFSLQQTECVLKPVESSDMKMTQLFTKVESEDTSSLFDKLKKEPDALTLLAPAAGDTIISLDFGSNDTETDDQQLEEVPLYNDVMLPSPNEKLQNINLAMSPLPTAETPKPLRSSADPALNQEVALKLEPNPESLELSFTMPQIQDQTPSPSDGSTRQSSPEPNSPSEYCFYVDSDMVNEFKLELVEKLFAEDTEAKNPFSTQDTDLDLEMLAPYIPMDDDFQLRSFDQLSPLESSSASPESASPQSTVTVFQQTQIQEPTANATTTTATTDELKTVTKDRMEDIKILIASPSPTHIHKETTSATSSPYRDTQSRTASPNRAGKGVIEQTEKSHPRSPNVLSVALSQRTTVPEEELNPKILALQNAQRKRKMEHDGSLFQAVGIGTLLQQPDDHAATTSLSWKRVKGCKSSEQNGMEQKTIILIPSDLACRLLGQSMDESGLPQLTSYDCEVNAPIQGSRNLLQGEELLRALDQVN
Sequence of Cytochrome P450 3A7 (Homo sapiens) (P24462 whole entry, looked up): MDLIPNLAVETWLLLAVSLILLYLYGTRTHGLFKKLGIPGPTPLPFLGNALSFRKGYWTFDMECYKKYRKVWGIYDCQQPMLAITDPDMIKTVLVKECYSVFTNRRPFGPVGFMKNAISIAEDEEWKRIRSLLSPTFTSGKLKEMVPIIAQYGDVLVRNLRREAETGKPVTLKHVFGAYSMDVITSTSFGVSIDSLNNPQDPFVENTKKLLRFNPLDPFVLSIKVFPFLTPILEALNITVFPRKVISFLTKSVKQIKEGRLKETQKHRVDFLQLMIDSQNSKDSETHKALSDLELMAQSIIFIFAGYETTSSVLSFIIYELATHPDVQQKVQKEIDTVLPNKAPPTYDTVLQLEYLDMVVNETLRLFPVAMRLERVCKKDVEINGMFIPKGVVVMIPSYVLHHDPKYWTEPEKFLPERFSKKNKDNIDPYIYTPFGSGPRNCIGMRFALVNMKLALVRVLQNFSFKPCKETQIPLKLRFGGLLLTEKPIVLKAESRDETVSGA

CC(C)(C)c1cc(O)ccc1O
inactive: CYP2E1 (gene 1571) | CYP4A11 (gene 1579) | [1] | [2] | [3] | [4] | CYP3A5 (gene 1577) | [5] | [6] | [7] | [8] | [9] | [10] | [11] | [12] | HGF (gene 3082) | [13] | [14] | [15]

CCN1CCC2(CC1)COc1cc3c(cc12)N(C(=O)c1ccc(-c2ccc(-c4nnc(C)o4)cc2C)cc1)CC3
inactive: [2] | [4] | [5] | [10] | HGF (gene 3082)
active: CYP2E1 (gene 1571) 17.7 µM | CYP4A11 (gene 1579) 46.8 µM | [1] 28 µM | [3] 11.9 µM | CYP3A5 (gene 1577) 16 µM | [6] 75.2 µM | [7] 25.4 µM | [8] 74 µM | [9] 26.8 µM | [11] 16.6 µM | [16] 27.7 µM | [12] 22.8 µM | [13] 14.5 µM | [14] 11.1 µM | [15] 13.4 µM

C[C@]12CCC(=O)C[C@@H]1CC[C@@H]1[C@@H]2CC[C@]2(C)[C@@H](O)CC[C@@H]12
active: CYP2E1 (gene 1571) 50 µM | CYP4A11 (gene 1579) 23.9 µM
inactive: [1] | [2] | [3] | [4] | CYP3A5 (gene 1577) | [5] | [6] | [7] | [8] | [9] | [10] | [11] | [16] | [12] | HGF (gene 3082) | [13] | [14] | [15]

CC(=O)[O][Hg][c]1ccccc1
inactive: CYP4A11 (gene 1579) | [10] | [16]
active: CYP2E1 (gene 1571) 13.2 µM | [1] 3.76 µM | [3] 26.9 µM | [4] 5 µM | CYP3A5 (gene 1577) 11 µM | [6] 25.4 µM | [7] 23.1 µM | [8] 82.8 µM | [9] 23 µM | [11] 50 µM | [12] 23.3 µM | HGF (gene 3082) 2.1 µM | [13] 23.1 µM | [14] 0.558 µM | [15] 4.6 µM

CC(C)(OO)c1ccccc1
inactive: CYP2E1 (gene 1571) | CYP4A11 (gene 1579) | [1] | [2] | [3] | [4] | CYP3A5 (gene 1577) | [5] | [6] | [7] | [8] | [9] | [10] | [11] | [16] | [12] | HGF (gene 3082) | [13] | [14] | [15]
